JMJD2A Tudor inh – qHTS Assay for Inhibitors of JMJD2A-Tudor Domain; AlphaScreen JMJD2A-Tudor / H3K4me3 peptide binding; AID 504339, 2011; Potency, µM (titrated, usually from 114 µM), for inactives: at the highest dose activity change, negative = inhibition, usual class: inhibitors; Lysine-specific demethylase 4A (Homo sapiens), O75164; 390,000 tested, 4.4% active; also: potency is read from the fitted curve at half-maximal effect; % is scaled to controls: 0 for no effect and ±100 for the full control effect; nearly all actives have a fitted effect of over 50% in size
CtBP-E1A blk – qHTS Assay for Inhibitors of the CtBP/E1A Interaction. CtBP / adenovirus E1A interaction (AlphaScreen). AlphaScreen GST-E1A/His-CtBP binding, 1536-well; hits give low values. activity change, % (test concentration not listed). 340,000 tested, 0.49% active; in the data active = activity change below about -65%; inconclusive = mostly about -30% to -63%; also: % is scaled to controls: 0 for no effect and ±100 for the full control effect
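Protein mix (5X: 125 nM each GST-E1A, His-CtBP) was incubated with pinned compound 2 h at 37 deg C in dark, in 50 mM Tris pH 8.0 buffer with 300 mM NaCl. Glutathione donor and nickel acceptor beads followed; AlphaScreen signal read after 1 h.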
G9a inh – qHTS Assay for Inhibitors of Histone Lysine Methyltransferase G9a. Potency, µM (top dose mostly 102 µM), inactives show top-dose activity, negative = inhibition, actives largely listed as inhibitors. Histone-lysine N-methyltransferase EHMT2 (Homo sapiens), Q96KQ7. 350,000 tested, 8.8% active. G9a H3K9 monomethylation, AlphaScreen, 2 h; also: potency is read from the fitted curve at half-maximal effect; % is scaled to controls: 0 for no effect and ±100 for the full control effect; nearly all actives have a fitted effect of over 75% in size
Target sequence (Q96KQ7 913-1193 limits assumed): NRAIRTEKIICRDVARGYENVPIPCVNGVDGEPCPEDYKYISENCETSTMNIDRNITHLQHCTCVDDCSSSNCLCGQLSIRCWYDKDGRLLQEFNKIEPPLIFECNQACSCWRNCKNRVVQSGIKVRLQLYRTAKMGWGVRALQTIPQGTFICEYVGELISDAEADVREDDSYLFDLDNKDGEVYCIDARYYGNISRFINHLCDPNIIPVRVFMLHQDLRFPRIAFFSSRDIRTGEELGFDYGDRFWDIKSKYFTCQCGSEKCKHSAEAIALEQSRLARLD
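Quantitative HTS format: methyltransferase activity on a biotin-tagged H3K9 peptide is measured by AlphaScreen, using a rabbit anti-monomethyl-H3K9 antibody with streptavidin donor and anti-IgG acceptor beads. Final levels are 20 nM enzyme, 500 nM peptide, 20 uM SAM; 2 h RT.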
HP1b chromo inh – HTS for Inhibitors of HP1-beta Chromodomain Interactions with Methylated Histone Tails; Chromobox protein homolog 1 (Homo sapiens), P83916; AlphaScreen HP1-beta / biotin-H3K9me3 peptide binding; Potency, µM (highest dose often 114 µM), inactives show top-dose activity change, negative = inhibition, most hits filed as inhibitors; 390,000 tested, 0.56% active; AID 540317, 2011; also: potency is read from the fitted curve at half-maximal effect; nearly all actives have a fitted effect of over 70% in size
Target sequence (P83916 whole entry, looked up): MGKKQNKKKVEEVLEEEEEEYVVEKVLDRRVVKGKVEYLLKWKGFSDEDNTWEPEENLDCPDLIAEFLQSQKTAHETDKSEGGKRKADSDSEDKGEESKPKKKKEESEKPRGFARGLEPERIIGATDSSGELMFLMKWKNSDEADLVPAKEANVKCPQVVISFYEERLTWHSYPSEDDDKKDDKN
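Compound inhibition of the preformed complex between 50 nM HP1-beta and 50 nM biotinylated H3K9me3 peptide was read by AlphaScreen. Buffer was PBS pH 7.4 with 0.01% Tween-20. Incubations ran 30 min at room temperature, with 10 ug/mL donor/acceptor beads.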
Six1-Eya2 inh – qHTS Assay for Inhibitors of the Six1/Eya2 Interaction. AlphaScreen GST-Six1/His-Eya2 binding, biochemical; hits give low values. activity change, % (concentration not given with the values). Homeobox protein SIX1 (Homo sapiens) + Protein phosphatase EYA2 (Homo sapiens), …. AID 651725, 2012. 360,000 tested, 0.56% active; in the data active = activity change below about -65%; inconclusive = mostly about -30% to -63%; also: % is scaled to controls: 0 for no effect and ±100 for the full control effect
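AlphaScreen luminescence read after one hour at 37 °C in darkness. Pin-transferred compounds met GST-Six1 and His-Eya2 protein (5X stock 250 nM/500 nM) plus glutathione donor and Ni-chelate acceptor beads (5X, 50 ug/mL).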
BAZ2B block – qHTS Assay for Inhibitors of BAZ2B. Bromodomain adjacent to zinc finger domain protein 2B (Homo sapiens), Q9UIF8. Potency, µM (titrated, usually from 114 µM), for the others: top-dose activity change, negative = inhibition, hits mostly inhibitors. AlphaScreen BAZ2B-H3K14Ac peptide displacement. 360,000 tested, 4.4% active. AID 504333, 2011; also: potency is read from the fitted curve at half-maximal effect; % is scaled to controls: 0 for no effect and ±100 for the full control effect; nearly all actives have a fitted effect of over 60% in size
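AlphaScreen displacement: compounds (up to 110uM) incubated 30 min at room temperature with a preformed 50 nM BAZ2B/50 nM biotinylated H3K14Ac peptide complex in PBS pH 7.4 with Tween-20. Donor and acceptor beads at 10 ug/mL final added, 20 min light-protected before reading.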
12-hLO cuvette – Cuvette-Based Assay for Inhibitors of 12-hLO (12-human lipoxygenase): 8HQ Series - Round 1 | AID 2163, 2009 | purified 12-hLO, cuvette UV 234 nm product formation | Potency, µM, most hits filed as inhibitors | shares compounds with BAZ2B block | 35 tested, 60% active;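 active = compounds that slowed 12-hLO product formation enough to yield a measured IC50 potency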
KDM4E inh – Inhibitors of Human Jumonji Domain Containing 2E (JMJD2E): 8HQs - Round 1; shares compounds with BAZ2B block; JMJD2E demethylase, FDH-coupled NADH fluorescence (FDH is formaldehyde dehydrogenase); Potency, µM (top dose mostly 57 µM), without a hit: at the highest dose activity, negative = inhibition, usual class: inhibitors; 130 tested, 89% active
ME-1 growth – qHTS Assay for Compounds Blocking the Interaction Between CBF-beta and RUNX1 for the Treatment of Acute Myeloid Leukemia: ME-1 cellular proliferation | shares compounds with BAZ2B block | ME-1 cell proliferation, ATP luminescence, 48 h | Potency, µM (doses to about 56.1 µM), without a hit: top-dose activity change, negative = inhibition, actives largely listed as inhibitors | 140 tested, 20% active | AID 504370, 2011
* = called active by the depositor; i = inactive; ? = inconclusive; . = no result shown; ! = repeats disagree; [ ] = remark or other dose. A selection: hits, their analogues and other compounds. The true share with any hit is near 10%. Unless noted, calls follow the shape of the dose curve; as a rule, active = well fitted curve in the direction sought with a large enough effect; inconclusive = small, poorly fitted or top-dose-only effect, or another doubt; inactive = no such curve, though single readings can be large; an effect the other way counts as inactive or inconclusive.

SMILES	JMJD2A Tudor inh	CtBP-E1A blk	G9a inh	HP1b chromo inh	Six1-Eya2 inh	BAZ2B block	ME-1 growth	others
O=C1c2ccccc2C(=O)N1/N=C/c1ccc(O)c(O)c1O	22µM*	?	?	22µM*	?	?	?
CC1(C)CC(=O)C(N=Nc2cc(Cl)c(Cl)c(Cl)c2)=C(O)C1	?	-2	?	?	-10	?	.
O=c1oc2c(O)c(O)cc3c(=O)oc4c(O)c(O)cc1c4c23	0.71µM*	-13	1.3µM*	?	-74*	0.79µM*	-8%
COc1ccc(S(=O)(=O)N(CC(=O)N2CCN(c3ccccc3OC)CC2)c2ccccc2)cc1	-27%	-8	?	6%	-10	-35%	.
CN1CCN(c2nc3c(c(=O)[nH]c(=O)n3C)n2Cc2ccc(Cl)cc2)CC1	-8%	-6	-45%	19%	1	-19%	.
C=CN1CCCC1=O	.	.	.	.	.	.	-11%
O=C(C[n+]1ccc(C(=O)N/N=C/c2ccc(OCc3ccccc3)cc2)cc1)c1ccccc1	-35%	10	?	5%	-4	5%	.
CCC(=O)NC(c1ccco1)c1cc(Br)c2cccnc2c1O (stereo not given)	.	.	4%[12.7 µM]	.	.	28µM*	.	12-hLO cuvette=2µM*;KDM4E inh=32µM*
COc1ccc(NC(=O)NCCCN2CCC(Cc3ccccc3)CC2)cc1	-24%	.	.	4%	-9	-12%	.
Cc1ccc(CN2CCN(C3CCNCC3)C(=O)C2=O)cc1	-13%	.	-4%[59 µM]	26%	.	1%	.
COc1ccccc1Nc1nn2c(=O)c3ccc(C(=O)NCCC4=CCCCC4)cc3nc2s1	-5%	.	-20%[59 µM]	22%	.	-12%	.
CC(=O)NC(c1ccco1)c1cc(Cl)c2ccc(N3CCCCC3)nc2c1O (stereo not given)	.	.	4µM*	.	.	?	.	12-hLO cuvette=i;KDM4E inh=20µM*
Cc1ccc(CN2CCN(C(=O)c3ccco3)CC2)cc1	-19%	2	11%[59 µM]	15%	2	-1%	.
Cc1c(/C=C2\SC(=O)N(CC(=O)Nc3ccc4c(c3)OCO4)C2=O)c2ccccc2n1C	-26%	-18	17%	-11%	-14	-33%[57.1 µM]	.
COc1ccc(-c2[nH]ncc2C(=O)NCc2cccc(F)c2)cc1	-1%	.	4%[59 µM]	29%	.	4%	.
CC(=O)Nc1ccc(-n2cc3c(c2-c2ccc(C)cc2)c(=O)n(C)c(=O)n3C)cc1	-35%	.	?	-10%	.	?	.
CC/C(=C(\c1ccccc1)c1ccc(OCCN(C)C)cc1)c1ccccc1	45µM*	?	19µM*!	?	-4	35µM*	24µM*
COc1cc(NC(=O)C2(C)CCCN(C(C)C)C2)cc(OC)c1OC (stereo not given)	.	1	.	.	8	.	.
CCOC(=O)C1=C(C)OC(N)=C(C#N)C1c1cc(C)sc1C (stereo not given)	-11%	-3	.	29%	-1	-26%	.
Brc1ccc(C2Nc3cccc4cccc(c34)N2)o1	?	1	20µM*	?	-6	?	-22%

Source: PubChem
